Test results as given in PubChem BioAssay (NCI).
The panel holds about 83,000 compounds, 20% with a hit somewhere; the sample as a whole holds those more often.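 How to read the values: 0–100, growth inhibition (40 = 60% inhibited); 0, no net growth; -100 to 0, cell death (-40 = 40% of starting cells died; -100 = all dead).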 Unmarked numbers belong to inactive results. Activity calls are given as the source filed them. How the source made its calls: active means growth percent below 10; inactive means the rest.

How the values were obtained:
Test in all cases: NCI-60 one-dose screen, 48 h (100 = growth as untreated, 0 = no growth, -100 = all killed)
[1] = test system: DU-145 prostate; settings: 10 µM unless noted
[2] = test system: K-562 leukemia; settings: 10 µM unless noted
[3] = test system: MALME-3M melanoma; settings: 10 µM unless noted
[4] = test system: MDA-MB-231 breast; settings: 10 µM unless noted
[5] = test system: RXF 393 renal; settings: 10 µM unless noted
[6] = test system: SF-268 CNS; settings: 10 µM unless noted
[7] = test system: SF-295 CNS; settings: 10 µM unless noted
[8] = test system: SF-539 CNS; settings: 10 µM unless noted
[9] = test system: UACC-257 melanoma; settings: 10 µM
[10] = test system: M14 melanoma; settings: 10 µM unless noted
[11] = test system: HCT-15 colon; settings: 10 µM unless noted
[12] = test system: HT29 colon; settings: 10 µM unless noted
[13] = test system: SNB-75 CNS; settings: 10 µM unless noted
[14] = test system: SNB-19 CNS; settings: 10 µM unless noted
[15] = test system: U251 CNS; settings: 10 µM unless noted
[16] = test system: PC-3 prostate; settings: 10 µM unless noted
[17] = test system: SK-MEL-5 melanoma; settings: 10 µM unless noted
[18] = test system: UACC-62 melanoma; settings: 10 µM unless noted
[19] = test system: LOX IMVI melanoma; settings: 10 µM unless noted
[20] = test system: SK-MEL-28 melanoma; settings: 10 µM unless noted

| Compound | growth [1] | growth [2] | growth [3] | growth [4] | growth [5] | growth [6] | growth [7] | growth [8] | growth [9] | growth [10] | growth [11] | growth [12] | growth [13] | growth [14] | growth [15] | growth [16] | growth [17] | growth [18] | growth [19] | growth [20] |
| --- | --- | --- | --- | --- | --- | --- | --- | --- | --- | --- | --- | --- | --- | --- | --- | --- | --- | --- | --- | --- |
| COc1ccc(S(=O)(=O)Nc2cc(/C=C\c3cc(OC)c(OC)c(OC)c3)cc(OC)c2OC)cc1OC | 13.9% | 15.8% | 84.1% | 32.3% | -8.93% (active) | 38.4% | 8.39% (active) | -18.6% (active) | 72% | 2.52% (active) | 24.1% | 13.6% | -4.59% (active) | 40% | 23.1% | 34.3% | 23.7% | 37.3% | 48.2% | 52.5% |
| COc1cc(/C=C2\CCCC3=C2NC(C)=NC3c2cc(OC)c(OC)c(OC)c2)cc(OC)c1OC (stereo not given) | 4.92% (active) | 11.1% | 30.2% | 13% | 22.7% | 21.2% | -25% (active) | 13.5% | 43.8% | -42% (active) | 4.23% (active) | 7.9% (active) | 21.9% | 61.2% | 9.77% (active) | 42.7% | 19.1% | 9.03% (active) | -41.2% (active) | 31.9% |
| COc1ccc(S(=O)(=O)N2CCN(c3cc4c(cc3F)c(=O)c(C(=O)O)cn4C3CC3)CC2)c(OC)c1 | 98.3% | 89.1% | 98% | 101% | 102% | 81.8% | 91.4% | 88.8% | 100% | 92.5% | 97.2% | 113% | 85.7% | 89.5% | 102% | 99.1% | 82.6% | 84.4% | 61.7% | 101% |
| Cc1cc(-c2ccccc2)c(C)n1Cc1ccc(Cl)cc1 | 86.6% | 13% | 59.4% | 67% | 61.4% | 58.5% | 39.7% | 39.4% | 48.4% | 17.7% | 32.8% | 13.8% | 38.5% | 61% | 25% | 57.3% | 40.7% | 40.7% | 45% | 55.8% |
| COc1ccc(/C=C/c2nc(N3CCOCC3)c3nc(Cl)c(Cl)cc3n2)cc1OC | 101% | 77.7% | 144% | 110% | 109% | 105% | 87.9% | 98.8% | 111% | 103% | 97.5% | 97.4% | 88.3% | 102% | 103% | 102% | 103% | 101% | 97.2% | 109% |
| CN1CCN(c2ccc3cc(-c4nc5ccccc5[nH]4)c(=O)oc3c2)CC1 | 112% | 43.7% | 90.4% | 80.2% | 108% | 105% | 104% | 93.5% | 83.3% | 88.8% | 91% | 108% | 91.8% | 118% | 99.3% | 83.2% | 74.6% | 81.6% | 87.2% | 94.9% |
| COc1ccc(-c2nc3sccn3c2-c2ccnc(NCCCNS(=O)(=O)c3ccc(C)cc3)n2)cc1 | 34.1% | 19.9% | 54.7% | 23.5% | 34.6% | 38.1% | 21.4% | 56.9% | 40% | 23.2% | 16.8% | 18.4% | 77.4% | 71.7% | 45.1% | 31.5% | -5.18% (active) | 10.9% | 11% | 41.5% |
| NC(=O)NC(=O)/C=C/C(=O)OCCCl | 112% | 94.4% | 95.9% | 115% | 105% | 110% | 89.1% | 105% | 77.4% | 113% | 77.5% | 90% | 80.3% | 101% | 101% | 92.1% | 106% | 104% | 98.6% | 100% |
| COc1cccc(-c2nc3sccn3c2-c2ccnc(NCCNS(=O)(=O)c3ccccc3)n2)c1 | 65.8% | 36.9% | 66.6% | 63.5% | 64.2% | 62.7% | 63.6% | 79.9% | 81.4% | 35.8% | 42.9% | 34% | 79.8% | 97.3% | 71.9% | 69.2% | 28.2% | 32.5% | 48% | 66.4% |
| CCCCCCCCCCCCNC(=S)N/N=C/c1ccc(Cl)c(Cl)c1 | 116% | 97.2% | 113% | 104% | 108% | 118% | 98.3% | 94.2% | 107% | 105% | 87.2% | 82.2% | 96.8% | 114% | 108% | 107% | 99% | 95.5% | 120% | 104% |
| COc1cc(Cn2c(SCC(=O)Nc3cc(OC)c(OC)c(OC)c3)nc3ccccc3c2=O)cc(OC)c1OC | 94.6% | 97.4% | 82.8% | 58.2% | 61.6% | 54.7% | 85.9% | 66.1% | 102% | 95% | 89.9% | 99.5% | -13.7% (active) | 74.8% | 52.6% | 87.7% | 90.4% | 84.4% | 92.1% | 100% |
| O=S(=O)(c1ccccc1)n1ccc(-c2ccc3c(c2)CCO3)n1 | 95% | 56.1% | 94% | 82.9% | 82.9% | 92.7% | 83.3% | 86.7% | 79.9% | 101% | 92.8% | 92.8% | 76.2% | 83.4% | 73.6% | 84.2% | 70.2% | 73.1% | 85.2% | 86.2% |
| C=CCn1c(C)nc2ccc(Nc3nc(Nc4ccc(F)cc4)nc4ccccc34)cc21 | 74.1% | 21% | 74.5% | 73.8% | 66.6% | 66% | 31.4% | 73% | 92.6% | 45.2% | 34.5% | 18.7% | 54.6% | 96.5% | 59.6% | 42.1% | 33.3% | 63.2% | 45.3% | 72% |
| CCCC(C(=O)OCC)C(C)OC(=O)OCC (stereo not given) | 106% | 81.6% | 85.9% | 105% | 96.3% | 96.9% | 84.7% | 107% | 97.5% | 97.6% | 99.9% | 104% | 79% | 106% | 102% | 102% | 103% | 103% | 99.1% | 107% |
| COc1cc(/C=C2\C=C(c3ccc(F)cc3)N(Cc3ccccc3)C2=O)cc(OC)c1OC | 94.8% | 56.1% | 90.7% | 78.7% | 64.5% | 77.4% | 83.6% | 87% | 79.3% | 76.2% | 53.6% | 78.9% | 70.8% | 79% | 48.8% | 32.7% | 36.1% | 71.6% | 65.3% | 94.2% |
